Screening results (PubChem)
Rows were chosen to be rich in hits. Some 27% of all compounds tested hit in one or more screens of this group.
CYP2C9 inhib = inhibitors of human CYP2C9. CYP2C9 Supersomes, luciferin-H conversion, luminescence. inhibition, % at 5 µM. hit rate 20% among 96,000;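 active = blocking of liver enzyme CYP2C9 beyond about 50% at 5 µM, limit read from the data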
PTK2B oligo ant = antagonists of human Pyk2 oligomerization; Q14289; Q293 cells, Pyk2 FERM NanoBiT luminescence; hits give low values; hit rate 0.83% among 99,000; z-score (the deposit names both 25 µM and 10 µM);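 active = Z-score of -3 or lower, scaled per plate to the spread of control and sample wells; inactive = z-score above -3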;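 note: negative z-score means lost luminescence so less FERM oligomerization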
Cav3 T inh = blocks human Cav3.2 T-type calcium channel. O95180. Cav3.2-expressing cells, Fluo-4 calcium fluorescence FDSS; hits give low values. B-score at 10 µM. hit rate 4% among 100,000. AID 449739;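 active = single-dose well whose peak fluorescence ratio is a statistical outlier from its plate by either plate-standardised score or position-corrected B-score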
CYP2C19 act = increases human CYP2C19 enzyme activity | P33261 | recombinant CYP2C19, luciferin-H EGE luminescence; hits give high values; 0 = fully inhibited enzyme, 1 = untreated enzyme | activation factor at 5 µM | 96,000 tested, under 10 active | AID 1025;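 active = activation factor of at least 2 at 5 µM in the primary screen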
CYP2C19 inhib = blocks human cytochrome P450 2C19; AID 778; CYP2C19 Supersomes, luciferin-H EGE luminescence, 30 min; inhibition, % at 5 µM; hit rate 21% among 96,000;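 active = CYP2C19 inhibition above a set limit at 5 µM in the primary screen, cut at about 50% in these data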
CYP2C9 activ = increases human cytochrome P450 2C9 activity; AID 1024; activation factor at 5 µM; P11712; hit rate 1.4% among 96,000; recombinant CYP2C9, luciferin-H conversion, luminescence; hits give high values; factor 1 = untreated enzyme, 0 = blocked;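 active = activation factor of 2 or more for CYP2C9 at a 5 µM dose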
Each line names hits and unclear results; the compound was inactive in the other large screens.

Cc1cc(/C=N\NC(=O)CC(=O)NC2CCCCC2)c(C)n1-c1ccc(Cl)cc1	Cav3 T inh -5.72
COC(=O)C1=C(C(=O)OC)[C@@H]2N(C)c3ccc(OC)cc3[C@@]23C[C@@H](C(=O)OC)N=C3N1	none (no result: CYP2C9 inhib, PTK2B oligo ant, CYP2C19 act, CYP2C19 inhib, CYP2C9 activ)
CCOc1ccc(OCC)c(NC(=O)CNS(=O)(=O)c2cccs2)c1	none
CCOC(=O)C1C(=O)C=C(c2ccc(C)cc2)CC1c1ccco1 (stereo not drawn)	CYP2C9 inhib 80, CYP2C19 inhib 54
CCOC(=O)C1=C(CC)OC(N)=C(C#N)C1c1cc(OC)ccc1OC (stereo not drawn)	CYP2C9 inhib 97.7, CYP2C19 inhib 82.3
Cc1cc(C(=O)CNCc2ccco2)c(C)n1-c1ccc(F)cc1	CYP2C19 inhib 51
COc1ccc(C[C@@H]2CN3C(=NC[C@@H]3C)N2C[C@H](C)NC(=O)c2ccc(C)c(Br)c2)cc1	none (no result: CYP2C9 inhib, PTK2B oligo ant, CYP2C19 act, CYP2C19 inhib, CYP2C9 activ)
CC(C)(C)C1CCc2c(sc(N)c2C(N)=O)C1 (stereo not drawn)	CYP2C19 inhib 63.1
CCCCn1nc(C(=O)N[C@@H](CCSC)c2nc3ccccc3[nH]2)c2ccccc2c1=O	CYP2C9 inhib 90.1, CYP2C19 inhib 62.1
CCOC(=O)Cn1c(=O)c2c(nc3n2CCCCN3c2ccc(C)cc2)n(C)c1=O	none
O=C(NCc1ccco1)C(c1ccccc1)N(Cc1ccccc1)C(=O)Cn1nnc2ccccc21 (stereo not drawn)	PTK2B oligo ant -4.1 (no result: CYP2C9 inhib, CYP2C19 act, CYP2C19 inhib, CYP2C9 activ)
O=C(Nc1ccc(Cl)cc1)N1CCCC1	none
CC1CCN(C(=O)c2[nH]cnc2C(=O)N[C@@H](C)C(=O)OCc2ccccc2)CC1	none (no result: CYP2C9 inhib, PTK2B oligo ant, CYP2C19 act, CYP2C19 inhib, CYP2C9 activ)
CC(=O)N1CCC(=O)N(C(C)C)c2ccccc21	none
COc1cccc(CSc2nc3sc(C)c(C)c3c(=O)n2Cc2ccco2)c1	CYP2C9 inhib 78, CYP2C19 inhib 56
Cc1cccc(NC(=S)N/C(=N/S(=O)(=O)c2ccccc2)c2ccccc2)c1	none
CC(C)CC(=O)Nc1nnn(C)n1	none
COc1cc2c(cc1OC)CN(C(=O)CCCN1C(=O)c3ccccc3C1=O)CC2	none
CCOCCCN(C(=O)c1ccco1)C(C(=O)NC1CCCC1)c1cccc(OC)c1OC (stereo not drawn)	none
CCOC(=O)C1CCN(C(=O)CSc2cc(=O)n(CC)c3ccccc23)CC1	CYP2C19 inhib 60
CC(C)CCNC(=O)C(c1cccnc1)N(Cc1ccccc1)C(=O)Cn1nnc2ccccc21 (stereo not drawn)	none (no result: CYP2C9 inhib, CYP2C19 act, CYP2C19 inhib, CYP2C9 activ)
Cc1[nH]c2ccc(C(=O)OCCN(C)C)cc2c1C	CYP2C19 inhib 86
O=C(C1CCCN(S(=O)(=O)c2cccc3cccnc23)C1)N1CCc2ccccc21 (stereo not drawn)	none (no result: PTK2B oligo ant)
Cc1ccc(N(CC(=O)Nc2cc(Cl)ccc2Oc2ccccc2)S(C)(=O)=O)cc1C	CYP2C9 inhib 98, Cav3 T inh -5.9, CYP2C19 inhib 99
O=C(Nc1nc2c(s1)CCCC2)C1COc2ccccc2O1 (stereo not drawn)	Cav3 T inh -4.9 (no result: PTK2B oligo ant)
CCNc1nc2c(c(=O)[nH]c(=O)n2C)n1Cc1ccc(F)cc1	none (no result: PTK2B oligo ant, Cav3 T inh)
C=CCn1c(=O)c2ccccc2n2c(SCc3nc4ccccc4s3)nnc12	CYP2C19 inhib 62
Cc1cccc(C)c1N1CCN(c2ccc3nnc(C(F)(F)F)n3n2)CC1	CYP2C9 inhib 89, CYP2C19 inhib 64
Cc1ccc(NC(=S)Nc2nc(CC(=O)Nc3ccccc3)cs2)cc1	CYP2C19 inhib 59
CC(NC(=O)C(NC(=O)C1CCCN1C(=O)OC(C)(C)C)C(C)C)C(N)=O (stereo not drawn)	none (no result: CYP2C9 inhib, CYP2C19 act, CYP2C19 inhib, CYP2C9 activ)
O=C(CCS(=O)(=O)c1cccs1)N1CCCC1	none
CCOC(=O)C1=C(SCC(=O)Nc2ccccc2)NC(=O)C(C#N)C12CCCCC2 (stereo not drawn)	CYP2C9 inhib 85, Cav3 T inh -4.1, CYP2C19 inhib 93
COc1ccc(NC(=O)Cn2nnc(-c3ccccc3F)n2)cc1Cl	none
CCCC(=O)Nc1nc2ccc(OC)cc2s1	none (no result: PTK2B oligo ant)
CC1CC(C)CN(S(=O)(=O)c2ccc(NC(=S)NC(=O)c3ccccc3)cc2)C1 (stereo not drawn)	none (no result: CYP2C9 inhib, Cav3 T inh, CYP2C19 act, CYP2C19 inhib, CYP2C9 activ)
Cc1ccc(Cl)cc1N1CCN(S(=O)(=O)c2ccc3c(c2)oc(=O)n3C)CC1	CYP2C9 inhib 96.9
CCOCCCNS(=O)(=O)c1ccccc1	CYP2C19 inhib 60
CC(CN1CCCC(C(N)=O)C1)c1ccccc1 (stereo not drawn)	none
CCOC(=O)c1cccc(Nc2nc(C)cc(C)n2)c1	none
CCOc1ccc(-n2ccnc2SCC(=O)NCc2ccc3c(c2)OCO3)cc1	CYP2C9 inhib 64.2, CYP2C19 inhib 81.4
